# In PubChem BioAssay:
# Where “and” joins values, the source holds several entries; their conditions need not be identical. Equal entries are not always repeated. Records with an inconclusive call do not appear. Calls of active or inactive are those of the source. Rule as the data show it, unless noted: active = inhibition above about 80%; inactive = the rest.
# Key:
# [1] = viability loss in pontine glioma line – cell-based, SU-DIPG-XIII, MIPE4.0, CellTiter-Glo, qHTS, dose response (AID 1347061; cut-off not given, nearly all actives have AC50 up to about 37 µM;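 also: cells exposed to compound for 48 hours before readout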); conditions: CellTiter-Glo ATP luminescence
# [2] = viability loss in pontine glioma line – cell-based, SU-DIPG-IV, MIPE4.0, CellTiter-Glo, qHTS, dose response (AID 1347063; cut-off not given, nearly all actives have AC50 up to about 30 µM;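 also: compound exposure lasted 48 hours before the viability readout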); conditions: CellTiter-Glo ATP luminescence
# [3] = growth inhibition of DIPG cells – cell-based, MIPE4.0 library, CellTiter-Glo luminescence, qHTS (AID 1347066; cut-off not given, nearly all actives have AC50 up to about 30 µM;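 also: cells exposed to compound for 48 hours before readout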); conditions: SU-DIPG-VI viability, CellTiter-Glo ATP luminescence
# [4] = viability loss with induced miR-34 in A549 – imaging, A549 dox-inducible miR-34, nuclei and caspase counts, primary screen (AID 1347080;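 active = compounds whose cell count with miR-34 switched on is under 0.7 times the count with it off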); conditions: A549 miR-34 inducible, Hoechst nuclei count, 48 h
# [5] = compounds altering HSF1 focus formation in cells – imaging, Selleck Cancer Library (AID 1347162; in the data active = plate-normalised HSF1 focus index below about 0.46); conditions: human cells, HSF1 nuclear foci imaging, at 10 µM; SSMD: measured here: HSF1 foci SSMD mean; cell count: measured here: cell number; plate-normalised HSF1 focus index: stronger effect = lower value
# [6] = MELAS cybrid and Rieske KO viability enhancers – cell-based, MELAS cybrids, Rieske KO mouse fibroblasts, CellTiter-Glo, primary screen (AID 1508586;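 active = mean z-score across replicates of 1.96 or higher in either the MELAS or the Rieske mutant cell line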;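 also: z relative to plate mean and SD of compound and empty wells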); conditions: low glucose
# [7] = growth inhibition, single agent or in combination, cell-based, chromothripsis tumors, cisplatin or BGB combos (AID 1671449); conditions: LFS_MB_P medulloblastoma cells;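 also: cells exposed for 96 hours; 0% = vehicle DMSO and 100% = killing by high DMSO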
# [8] = growth inhibition, single agent and combos, cell-based, chromothripsis tumors, cisplatin or BGB combos (AID 1671450); conditions: HDN33 neuroblastoma cells, stronger effect = higher value;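 also: cells exposed to compound for four days; 0% = vehicle DMSO and 100% = cell killing by high DMSO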
# [9] = growth inhibition, single agents and combos, ICB984, cell-based, cisplatin or BGB combos, synergistic combos for chromothripsis tumors (AID 1671451; call rule not given here;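 also: cells exposed for 96 hours before readout; 0% = vehicle DMSO and 100% = killing by high DMSO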); conditions: ICB984 medulloblastoma cells, drug combinations, stronger effect = higher value
# [10] = growth inhibition, single agents and combos, HTB85, cell-based, BGB or cisplatin IC20 combos, synergistic combos for chromothripsis tumors (AID 1671453); conditions: HTB85 osteosarcoma cells, drug combinations, stronger effect = higher value;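 also: cells exposed for 96 hours before readout; 0% = vehicle DMSO and 100% = high DMSO killing control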
# [11] = growth inhibition, MDA-MB-436, cell-based, BGB or cisplatin combos, synergistic combos for chromothripsis tumors (AID 1671458; call rule not given here;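 also: cells exposed for 96 hours; 0% = vehicle DMSO and 100% = killing by high DMSO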); conditions: MDA-MB-436 breast carcinoma growth inhibition, drug combinations, stronger effect = higher value
# [12] = BT084 cell growth, single and combined drugs, ICGC_MB145, cisplatin and BGB IC40 combos (AID 1671461); conditions: BT084 medulloblastoma cells, drug combinations, stronger effect = higher value;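 also: cells exposed to drugs for 96 hours; 0% = vehicle DMSO and 100% = high DMSO full killing control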
# [13] = RCMB18 cell growth, single agent and combined, cisplatin and BGB IC40 combos (AID 1671462); conditions: RCMB18 medulloblastoma cells, stronger effect = higher value;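 also: cells exposed to compound for four days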
# [14] = CRL1545 cell growth, single agent and combined, cisplatin and BGB IC20 combos (AID 1671464); conditions: CRL1545 osteosarcoma cells, stronger effect = higher value;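 also: cells exposed to compound for 96 hours before readout; 0% = vehicle DMSO and 100% = high DMSO killing control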
# [15] = viability loss in pontine glioma line – cell-based, SU-DIPG-XXV, MIPE5.0, CellTiter-Glo, qHTS, dose response (AID 1347065; cut-off not given, nearly all actives have AC50 up to about 26 µM;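 also: cells exposed to compound for 48 hours before ATP readout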); conditions: CellTiter-Glo ATP luminescence
# [16] = JHH-DIPG-1 glioma cell viability, MIPE5.0 library, CellTiter-Glo luminescence, qHTS (AID 1347067; cut-off not given, nearly all actives have AC50 up to about 26 µM;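 also: cells exposed to compound for 48 hours before readout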); conditions: JHH-DIPG-1 glioma viability, CellTiter-Glo ATP luminescence
# [17] = measured here: with BGB IC20 combination, at 0.5 µM
# [18] = measured here: with cisplatin IC20 combination, at 0.5 µM
structure (smiles),measurement,setting,value
CNCc1ccc(-c2[nH]c3cc(F)cc4c3c2CCNC4=O)cc1,outcome,[1],inactive
same,outcome,[2],inactive
same,outcome,[3],inactive
same,fold change,"[4]; stronger effect = lower value, cell number ratio, induced over uninduced",0.956 (inactive)
same,fold change,[4]; measured here: relative caspase fold change +Dox/-Dox,1.62
same,cell count,"[4]; measured here: total cells with miR-34 induction, stronger effect = lower value",6530
same,cell count,[4]; measured here: total cells without miR-34 induction,6840
same,SSMD,[5],2.12
same,cell count,[5],7610
same,plate-normalised HSF1 focus index,[5],1.13 (inactive)
same,z-score,"[6]; MELAS cybrid survival, CellTiter-Glo 48 h, stronger effect = higher value",-0.49 (inactive)
same,z-score,"[6]; Rieske KO mouse fibroblast survival, CellTiter-Glo 72 h",-0.266
same,inhibition,"[7]; at 0.5 µM, stronger effect = higher value",11.2% (inactive) and -4.36% (inactive)
same,inhibition,"[7]; measured here: combination with BGB IC20, at 0.005 µM",-33.6% and -11.5%
same,inhibition,"[7]; measured here: combination with BGB IC40, at 0.005 µM",-21.8% and 22.8%
same,inhibition,"[7]; measured here: combination with BGB IC40, at 0.05 µM",-33.3% and -12.4%
same,inhibition,"[7]; measured here: combination with cisplatin, at 0.5 µM, stronger effect = higher value",-17.5% and -5.55%
same,inhibition,"[7]; measured here: combination with cisplatin, at 5 µM, stronger effect = higher value",-45.3% and -35.9%
same,inhibition,"[8]; BGB combo, at 5 µM",-25.2% and 11.9%
same,inhibition,[8]; at 0.5 µM,-14.8% (inactive) and 14.3% (inactive)
same,inhibition,"[8]; cisplatin combo, at 5 µM",-4.69% and 14.3%
same,inhibition,[8]; [17],-21.7% and 13.3%
same,inhibition,[8]; [18],-14.7% and 11.6%
same,inhibition,"[8]; single agent, at 5 µM",9.94% and 30.8%
same,inhibition,"[9]; BGB IC20 combo, at 0.005 µM",-15.3% and 7.74%
same,inhibition,"[9]; BGB IC40 combo, at 0.005 µM",-14.9% and -10.3%
same,inhibition,"[9]; BGB IC40 combo, at 0.05 µM",-15.6% and -2.1%
same,inhibition,[9]; at 0.5 µM,-18% (inactive) and -11.9% (inactive)
same,inhibition,"[9]; cisplatin combo, at 0.05 µM",-19.7% and -5.77%
same,inhibition,"[9]; cisplatin combo, at 0.5 µM",-11.2% and -6.08%
same,inhibition,"[9]; cisplatin combo, at 5 µM",-48.3% and -31.5%
same,inhibition,"[9]; measured here: 5 uM single agent, at 5 µM",4.24% and 12.5%
same,inhibition,[10]; at 0.5 µM,-0.57% (inactive) and 3.23% (inactive)
same,inhibition,"[10]; measured here: with BGB IC20, at 0.5 µM",-24.5% and -14.6%
same,inhibition,"[10]; measured here: with BGB IC20, at 5 µM",-20.2% and -0.361%
same,inhibition,"[10]; measured here: with cisplatin IC20, at 0.5 µM",6.68% and 16.2%
same,inhibition,"[10]; measured here: with cisplatin IC20, at 5 µM",-9.57% and 9.16%
same,inhibition,"[10]; single agent, at 5 µM",-2.29% and 13.1%
same,inhibition,[11]; at 0.5 µM,2.86% (inactive) and 14.9% (inactive)
same,inhibition,"[11]; measured here: BGB combination, at 0.5 µM",-19.1% and 0.063%
same,inhibition,"[11]; measured here: BGB combination, at 5 µM",-12.9% and -16%
same,inhibition,"[11]; measured here: cisplatin combination, at 0.5 µM",9.87% and 19.6%
same,inhibition,"[11]; measured here: cisplatin combination, at 5 µM",31.2% and 24.2%
same,inhibition,[12]; at 0.5 µM,-22% (inactive) and 7.71% (inactive)
same,inhibition,"[12]; cisplatin combination, at 0.5 µM",-60.7% and -23.3%
same,inhibition,"[12]; cisplatin combination, at 5 µM",-41.6% and -18%
same,inhibition,"[12]; measured here: BGB IC40 combination 0.05 uM, at 0.05 µM",24.6% and 0.2%
same,inhibition,"[12]; single agent, at 5 µM",-4.29% and -11.5%
same,inhibition,[13]; at 0.5 µM,-28.5% (inactive) and -5.9% (inactive)
same,inhibition,"[13]; cisplatin combo, at 5 µM",-30.1% and -29%
same,inhibition,"[13]; measured here: BGB IC40 combination, at 0.05 µM",-11.1% and 4.25%
same,inhibition,"[13]; measured here: combination with cisplatin, at 0.5 µM",-71.1% and 1.49%
same,inhibition,"[13]; single agent, at 5 µM",-19.5% and -1.31%
same,inhibition,[14]; at 0.5 µM,3.62% (inactive) and -10.7% (inactive)
same,inhibition,[14]; [17],-15.5% and 1.35%
same,inhibition,[14]; [18],11.8% and -18.6%
same,inhibition,"[14]; single agent, at 0.05 µM",15.8% and 33%
same,inhibition,"[14]; single agent, at 5 µM",1.41% and -6.63%
CC(O)(C#Cc1ccc2c(c1)N(c1nc(N)ncc1Cl)CC2)c1nccs1 (stereo not given),AC50,[1],16.6 µM (active)
same,AC50,[2],16.6 µM (active)
same,AC50,[15],13.2 µM (active)
same,outcome,[3],inactive
same,AC50,[16],18.6 µM (active)
Cc1cn2c(-c3cn[nH]c3)cnc2c(Nc2ccc(C(=O)N3CCNCC3)cc2F)n1,AC50,[1],23.5 µM (active)
same,AC50,[3],18.7 µM (active)
COc1cccc2c1CCCC2CCCN1CCN(C2CCCCC2)CC1 (stereo not given),outcome,[1],inactive
same,AC50,[2],18.7 µM (active)
same,SSMD,[5],-2.1
same,cell count,[5],5730
same,plate-normalised HSF1 focus index,[5],0.878 (inactive)
